The structures appear in SMILES notation. Records with an inconclusive call do not appear. Calls of active or inactive are those of the source. Unless noted, calls follow the shape of the dose curve; as a rule, active = well fitted curve in the direction sought with a large enough effect; inconclusive = small, poorly fitted or top-dose-only effect, or another doubt; inactive = no such curve, though single readings can be large; an effect the other way counts as inactive or inconclusive.

Experiment [1] can be described thus: High-throughput drug toxicity screening in the BPDCN cell line Gen2.2 (AID 1224824; call rule not given here;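 also: cells exposed to compounds for 48 h before reading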). The note with it: Gen2.2 BPDCN cells; at 45.8 µM (top of the series) unless noted. In a few lines: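 Gen2.2, 500 cells/well, phenol red-free RPMI/10% FBS/Pen-Strep; 48 h cpd, 37 °C/5% CO2; CTG lum, 15 min RT. Norm: DMSO = 100%, bortezomib 9.2 uM final = 0%.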
Experiment [2] can be described thus: High-throughput drug toxicity screening in the BPDCN cell line Cal-1 (AID 1224825; call rule not given here). The conditions noted are these: Cal-1 BPDCN cell viability, qHTS; at 45.8 µM (top of the series) unless noted. An outline of the steps: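 500 Cal-1 cells/well, RPMI + glutamine + 10% FBS (phenol red-free); cpd added by pin tool; 48 h, 37C, 5% CO2; CTG 15 min RT, lumi read. Normalised: DMSO 100%, bortezomib 9.2 uM 0%.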

Experiment [3] is described as follows: qHTS assay for measurement of the activity of small molecule inhibitors on Zika virus induced Caspase-3 activity in human iPSC derived neural progenitor cells (hNPCs) (AID 1224857). Also: % of control where 0% means no effect; nearly all actives have a fitted effect of over 65% in size. In a few lines:
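Quantitative HTS format: human iPSC neural progenitors, 1 h compound pretreatment, ZIKV 2 FFU/cell for 6 h at 37 C. Percent inhibition derived from luminescent caspase-3/7 signal between uninfected and infected controls.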
A general note: Quantitative high-throughput screening tests each substance at several concentrations.

Experiment [4] in a line: qHTS assay for measurement of the activity of small molecule inhibitors on Zika virus induced Caspase-3 activity in human astrocytoma cells (AID 1224859).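 Also: plate controls were ZIKV-infected untreated cells for no effect and uninfected cells for full effect.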 In a few lines: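 Readout is luminescence from Caspase-Glo 3/7 added after a 6 h ZIKV infection (2 FFU/cell) of compound-pretreated (1 h) SNB-19 cells; data expressed as % inhibition versus uninfected and infected wells.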

Experiment [5] in a line: qHTS Screen of the MIPE 4.0 Collection Against Ewings Sarcoma (RDES) (AID 1259252). Also: nearly all actives have a fitted effect of over 35% in size. Also: potency is read from the fitted curve at half-maximal effect. In a few lines: (§1)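 After a 4 h attachment period in RPMI/5% FBS, cells were pin-dosed with test compounds; DMSO served as negative and 9.2 uM bortezomib (final) as positive control. Luminescent CellTiter-Glo signal at 48 h defined viability.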
Experiment [6] in a line: qHTS Screen of the MIPE 4.0 Collection Against Ewings Sarcoma (TC71) (AID 1259253). Also: nearly all actives have a fitted effect of over 40% in size. Also: potency is read from the fitted curve at half-maximal effect. In a few lines:
as §1

Experiment [7] in a line: qHTS Screen of the MIPE 4.0 Collection Against Ewings Sarcoma (EW8) (AID 1259255). Also: nearly all actives have a fitted effect of over 35% in size. Also: potency is read from the fitted curve at half-maximal effect.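 As to viability: 100% = DMSO-treated cells and 0% = medium-only wells without cells.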 In a few lines:
as §1

Experiment [8] can be described thus: qHTS Screen of the MIPE 4.0 Collection Against Ewings Sarcoma (TC32) (AID 1259256). Also: nearly all actives have a fitted effect of over 45% in size. Also: potency is read from the fitted curve at half-maximal effect. In a few lines:
as §1

Experiment [9] in a line: qHTS assay to identify small molecule inhibitors of chordoma cells - UCH-1 (AID 1259355). Also: % is scaled to controls: 0 for no effect and ±100 for the full control effect; nearly all actives have a fitted effect of over 55% in size. An outline of the steps:
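Seed 800 cells per well; incubate overnight at 37 C, 5% CO2. Add test compounds (15 concentrations), then the auranofin–topoisomerase-agent combination. Incubate 48hr, add CellTiter-Glo, wait 30min, read luminescence.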

The nature of experiment [10]: qHTS profiling of the MIPE4 collection as inhibitors of Plasmodium falciparum (3D7) proliferation (AID 743344; call rule not given here;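 also: scaled between DMSO vehicle wells and 0.29 µM artemisinin as full inhibition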). The note with it: P. falciparum 3D7 in erythrocytes, SYBR Green DNA fluorescence, 72 h; at 28.5 µM (top of the series) unless noted. In a few lines: (§2)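 Erythrocytes infected with P. falciparum (0.3% parasitemia, 2.5% hematocrit) incubated with compounds 72 h at 37 C, 5% CO2. Lysis with saponin/Triton buffer containing SYBR Green I, overnight at room temperature in the dark; DNA fluorescence (485/535 nm) normalised to 0.29 uM artemisinin and DMSO.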

Experiment [11] can be described thus: qHTS profiling of the MIPE4 collection as inhibitors of Plasmodium falciparum (DD2) proliferation (AID 743345; call rule not given here). The note with it: P. falciparum Dd2 in erythrocytes, SYBR Green DNA, 72 h; at 28.5 µM (top of the series) unless noted. An outline of the steps: as §2
Experiment [12] is described as follows: qHTS profiling of the MIPE4 collection as inhibitors of Plasmodium falciparum (DD2) proliferation (Rep 2) (AID 743346; call rule not given here). The note with it: P. falciparum Dd2 in erythrocytes, SYBR Green DNA, 72 h; at 28.5 µM (top of the series) unless noted. An outline of the steps: as §2
Experiment [13] is described as follows: qHTS profiling of the MIPE4 collection as inhibitors of Plasmodium falciparum (HB3) proliferation (AID 743347; call rule not given here;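 also: plate controls were DMSO vehicle wells for no effect and artemisinin wells for full effect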). The note with it: P. falciparum HB3 in erythrocytes, SYBR Green DNA, 72 h; at 28.5 µM (top of the series) unless noted. In a few lines: as §2
Experiment [14] is described as follows: qHTS assay to identify small molecule inhibitors of chordoma cells - UCH-2 (AID 1259356). Also: % is scaled to controls: 0 for no effect and ±100 for the full control effect.

Take `NC(N)=NC(=O)c1nc(Cl)c(N)nc1N`: the cell viability, % of control (lower = more cytotoxic) in [1] is 12.8%. The viability (% of control) in [2] is 23.5%. Further, the Potency entry in experiment [3], in experiment [4], in experiment [5], in experiment [6], in experiment [7] and in [8] was “inactive” in each case. In experiment [9], the Potency entry was “inactive”.

As to `O=c1n(CCCN2CCN(c3cccc(Cl)c3)CC2)nc2ccccn12`, the parasite growth, % of DMSO control in experiment [10] was 60.5%. Moreover, the parasite growth remaining, % of DMSO control (lower = more inhibition) in experiment [11] amounted to 82.9%. This compound had a parasite growth, % of control (lower = inhibition) in experiment [12] of 72.8%. This compound also returned a growth, % of control in experiment [13] of 92.5%. The cell viability, % of control (lower = more cytotoxic) in experiment [1] turned out to be 165%. Also, the viability (% of control) in experiment [2] is 100%. Further, the Potency entry in [3], in experiment [4], in [5], in [6], in [7] and in [8] was “inactive” each time. The Potency result in experiment [9] was “inactive”.

The compound `Oc1ccc(C2CNCCc3c2cc(O)c(O)c3Cl)cc1` (stereo unspecified) showed a parasite growth, % of DMSO control in [10] of 6.63%. For the same compound, in experiment [11], the parasite growth remaining, % of DMSO control (lower = more inhibition) stood at 65.8%. In [12], this compound came in with a parasite growth, % of control (lower = inhibition) of 14.2%. The growth, % of control in experiment [13] was 7.76%. In addition, the cell viability, % of control (lower = more cytotoxic) in experiment [1] stood at 156%. For the same compound, the viability (% of control) in experiment [2] is 66.9%. Also, the Potency entry in [3], in experiment [4], in experiment [5], in experiment [6], in experiment [7] and in experiment [8] was “inactive” throughout. Moreover, in [9], the Potency entry was “inactive”.

`Cc1[nH]c(=O)c(C#N)cc1-c1ccncc1` had a parasite growth, % of DMSO control in experiment [10] of 15.2%. Besides, the parasite growth remaining, % of DMSO control (lower = more inhibition) in experiment [11] came to 14.6%. The compound also showed a parasite growth, % of control (lower = inhibition) in experiment [12] of 36.4%. Moreover, in experiment [1], the cell viability, % of control (lower = more cytotoxic) was found to be 244%. Besides, in experiment [2], the viability (% of control) worked out at 23%. Also, the Potency entry in [3], in experiment [4], in experiment [5], in [6], in experiment [7] and in [8] was “inactive” each time. Besides, the Potency entry in experiment [9] is “inactive”. In addition, the call in experiment [14] was inactive.

For the compound `N[C@@H]1CONC1=O`, the parasite growth, % of DMSO control in [10] came out at 398%. Also, the parasite growth remaining, % of DMSO control (lower = more inhibition) in experiment [11] was found to be 120%. In experiment [12], this compound displayed a parasite growth, % of control (lower = inhibition) of 80.9%. The compound also gave a growth, % of control in experiment [13] of 650%. In addition, the cell viability, % of control (lower = more cytotoxic) in [1] was 150%. For the same compound, the viability (% of control) in [2] is 97.9%. Also, the Potency result in experiment [3], in [4], in [5], in experiment [6], in experiment [7] and in [8] was “inactive” each time. Moreover, the Potency result in [9] was “inactive”.

`CNC[C@H](O)c1cccc(O)c1`: the parasite growth, % of DMSO control in experiment [10] came to 102%. The parasite growth remaining, % of DMSO control (lower = more inhibition) in [11] was 98.1%. In addition, the parasite growth, % of control (lower = inhibition) in [12] stood at 94.6%. Also, the cell viability, % of control (lower = more cytotoxic) in experiment [1] is 196%. In addition, the viability (% of control) in [2] came to 133%. Further, the Potency entry in experiment [3], in [4], in [5], in experiment [6], in experiment [7] and in experiment [8] was “inactive” throughout. Further, the Potency result in experiment [9] was “inactive”. The compound was called inactive in experiment [14].

In turn, `CCOC(=O)N1CCC(=C2c3ccc(Cl)cc3CCc3cccnc32)CC1` registered a parasite growth, % of DMSO control in experiment [10] of 14.5%. For the same compound, in [11], the parasite growth remaining, % of DMSO control (lower = more inhibition) was determined as 56.2%. Besides, the parasite growth, % of control (lower = inhibition) in [12] worked out at 28.5%. This compound registered a growth, % of control in experiment [13] of 13.8%. In [1], the cell viability, % of control (lower = more cytotoxic) came to 186%. Besides, the viability (% of control) in experiment [2] worked out at 87.3%. The Potency result in [3], in experiment [4] and in experiment [9] was “inactive” in each case. Further, the Potency in experiment [5] is 26.4 µM (active); in [6] it was 26.4 µM (active); in experiment [7] it was 26.4 µM (active); in [8], 23.5 µM (active). Further, the compound was classed as inactive in experiment [14].

On to `CC(C)NCC(O)COc1ccc(COCCOC(C)C)cc1` (stereo unspecified), for which the parasite growth, % of DMSO control in experiment [10] stood at 78.7%. Besides, the parasite growth remaining, % of DMSO control (lower = more inhibition) in experiment [11] turned out to be 102%. For the same compound, the parasite growth, % of control (lower = inhibition) in experiment [12] amounted to 98%. For the same compound, the growth, % of control in [13] came to 102%. In addition, the cell viability, % of control (lower = more cytotoxic) in experiment [1] worked out at 123%. Further, in experiment [2], the viability (% of control) came to 113%. Also, the Potency result in experiment [3], in experiment [4], in experiment [5], in experiment [6], in [7] and in [8] was “inactive” throughout. Moreover, in experiment [9], the Potency result is “inactive”.

Source of the values: PubChem BioAssay (NCATS).
